Measurements reported in PubChem BioAssay.
Activity calls are given as the source filed them. Unless noted, the rule behind the calls is not given here.

What was measured:
[1] = compound effects on lung adenocarcinoma cell viability – A549, calcein-AM fluorescence, 48 h, basal, profiling panel (AID 1162); conditions: higher = more signal; note: test concentration not given here
[2] = compound effects on differentiated 3T3-L1 adipocyte viability – cell-based, 3T3-L1 adipocytes, calcein-AM fluorescence, 48 h, basal, profiling panel (AID 1163); conditions: 3T3-L1 adipocytes viability, higher = more signal; note: test concentration not given here
[3] = compound effects on hepatocellular carcinoma cell viability – HepG2, calcein-AM fluorescence, 48 h, basal, profiling panel (AID 1164); conditions: higher = more signal; note: test concentration not given here
[4] = compound effects on multiple myeloma cell viability – MM1S, calcein-AM fluorescence, 48 h, basal, profiling panel (AID 1165); conditions: higher = more signal; note: test concentration not given here
[5] = calcein-AM signal in unstimulated myeloma cells – cell-based, calcein-AM fluorescence, 48 h, PK04 Diversity Set, profiling panel (AID 1166); conditions: RPMI8226 myeloma viability, higher = more signal;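 note: cells grown under basal conditions without added stimulus; test concentration not given here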
[6] = JC-1 mitochondrial signal, unstimulated HepG2 cells – cell-based, JC-1 fluorescence, 24 h, 100 nL compound, profiling panel (AID 1167); conditions: HepG2 mitochondrial potential, higher = more signal; note: test concentration not given here
[7] = JC-1 mitochondrial signal, unstimulated adipocytes – cell-based, JC-1 fluorescence, 3T3-L1 adipocytes, 24 h, 100 nL compound, profiling panel (AID 1168); conditions: JC-1 mitochondrial fluorescence, higher = more signal, called active from +8 up or from −8 down; note: test concentration not given here
[8] = JC-1 mitochondrial signal, unstimulated myeloma cells – cell-based, JC-1 fluorescence, RPMI8226, 24 h, 100 nL compound, profiling panel (AID 1169); conditions: JC-1 mitochondrial potential fluorescence, higher = more signal; note: test concentration not given here
[9] = JC-1 mitochondrial signal, unstimulated MM1S myeloma – cell-based, JC-1 fluorescence, 24 h, 100 nL compound, profiling panel (AID 1170); conditions: MM1S mitochondrial potential, higher = more signal; note: test concentration not given here
[10] = resazurin metabolic signal in A549 cells – cell-based, resazurin fluorescence, 24 h, PK04 Diversity Set, profiling panel (AID 1171); conditions: A549 viability, higher = more signal, called active from +8 up or from −8 down; note: test concentration not given here
[11] = resazurin metabolic signal in HepG2 cells – cell-based, resazurin fluorescence, 24 h, PK04 Diversity Set, profiling panel (AID 1172); conditions: HepG2 viability, higher = more signal; note: test concentration not given here
[12] = budding yeast growth changes without added modifier – OD600, strain BY4716, 24 h, basal condition, primary screen (AID 1173); conditions: S. cerevisiae BY4716 growth, OD600, 24 h; higher = more signal, called active from +8 up or from −8 down
[13] = viability profiling in MM1S myeloma cells – cell-based, resazurin fluorescence, basal, 24 h, PK04 Diversity Set, profiling panel (AID 1174); conditions: higher = more signal, called active from +8 up or from −8 down; note: test concentration not given here
[14] = target: Dihydroorotate dehydrogenase (quinone), mitochondrial (Plasmodium falciparum (isolate 3D7)) (UniProt Q08210); test: inhibition of P. falciparum DHODH – biochemical, C-terminal His tag, absorbance 600 nm, primary screen (AID 1175); conditions: PfDHODH enzyme, DCIP absorbance 600 nm; higher = more signal, called active from +8 up or from −8 down;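 note: recombinant parasite enzyme with a five histidine tag at its C terminus; test concentration not given here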
[15] = inhibition of PAO1 biofilm formation – strain PAO1, LB-PBS medium, absorbance 600 nm, primary screen (AID 1176); note: test concentration not given here; conditions: P. aeruginosa PAO1 growth/biofilm, A600, 12 h; higher = more signal
[16] = growth modulation of vineyard yeast isolate – strain RM11-1a, OD600, basal, 24 h, primary screen (AID 1177);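 note: cultures grown under basal conditions with no added stressor; test concentration not given here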; conditions: S. cerevisiae RM11-1a growth, OD600, 24 h; higher = more signal, called active from +8 up or from −8 down
[17] = growth of efflux-deficient E. coli DRC39 – strain DRC39, OD650, 24 h, E. coli filamentation inducers, primary screen (AID 1178);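 note: growth measured as culture turbidity by optical density at 650 nm; test concentration not given here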; conditions: E. coli DRC39 acrAB, higher = more signal, called active from +8 up or from −8 down
[18] = growth of efflux-deficient E. coli DRC39 – strain DRC39, OD650, 48 h, E. coli filamentation inducers, primary screen (AID 1179);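 note: screen aims at cell division blockers that make cells filament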; conditions: E. coli DRC39 delta-acrAB growth, higher = more signal, called active from +8 up or from −8 down
[19] = viability profiling in RPMI8226 myeloma cells – cell-based, resazurin fluorescence, basal, 24 h, PK04 Diversity Set, profiling panel (AID 1180); conditions: higher = more signal;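 note: RPMI8826 multiple myeloma cell line at 5000 cells per well; test concentration not given here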
[20] = target: E3 ubiquitin-protein ligase XIAP (Homo sapiens) (UniProt P98170); test: small molecules binding XIAP protein – biophysical, small-molecule microarray, fluorescence 635 nm, primary screen (AID 1181); conditions: higher = more signal;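 note: score merges 667 nm emission and signal to noise over triplicate slides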
E3 ubiquitin-protein ligase XIAP (Homo sapiens), sequence (P98170 whole entry, looked up): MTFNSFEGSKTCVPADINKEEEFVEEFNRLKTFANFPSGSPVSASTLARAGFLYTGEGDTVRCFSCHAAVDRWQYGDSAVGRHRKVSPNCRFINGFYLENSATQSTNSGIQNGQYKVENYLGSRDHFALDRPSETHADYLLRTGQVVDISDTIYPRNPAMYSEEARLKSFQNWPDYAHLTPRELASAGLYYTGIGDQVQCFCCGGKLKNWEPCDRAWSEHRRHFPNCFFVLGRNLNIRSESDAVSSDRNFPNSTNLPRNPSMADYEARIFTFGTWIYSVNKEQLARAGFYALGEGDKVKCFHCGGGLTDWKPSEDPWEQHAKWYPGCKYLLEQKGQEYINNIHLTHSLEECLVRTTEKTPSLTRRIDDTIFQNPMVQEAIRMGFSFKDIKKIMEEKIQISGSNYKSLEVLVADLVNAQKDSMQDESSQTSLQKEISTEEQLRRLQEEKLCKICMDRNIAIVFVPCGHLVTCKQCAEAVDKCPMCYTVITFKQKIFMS

Dihydroorotate dehydrogenase (quinone), mitochondrial (Plasmodium falciparum (isolate 3D7)), sequence (Q08210 whole entry, looked up): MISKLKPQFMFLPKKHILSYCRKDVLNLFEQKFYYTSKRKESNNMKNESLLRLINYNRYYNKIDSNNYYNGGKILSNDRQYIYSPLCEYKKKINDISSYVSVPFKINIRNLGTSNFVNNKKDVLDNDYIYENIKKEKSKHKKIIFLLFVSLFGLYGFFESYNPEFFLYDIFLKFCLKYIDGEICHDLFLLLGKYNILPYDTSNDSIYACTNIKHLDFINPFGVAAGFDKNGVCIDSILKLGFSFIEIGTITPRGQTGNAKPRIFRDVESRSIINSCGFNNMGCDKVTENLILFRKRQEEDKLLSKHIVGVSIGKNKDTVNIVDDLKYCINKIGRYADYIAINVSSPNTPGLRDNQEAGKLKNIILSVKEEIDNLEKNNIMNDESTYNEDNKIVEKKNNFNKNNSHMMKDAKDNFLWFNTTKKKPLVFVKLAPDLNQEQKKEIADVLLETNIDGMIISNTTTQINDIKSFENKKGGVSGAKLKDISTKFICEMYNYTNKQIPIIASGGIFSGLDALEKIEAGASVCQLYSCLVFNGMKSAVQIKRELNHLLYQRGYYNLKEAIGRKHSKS

SMILES | z-score [1] | z-score [2] | z-score [3] | z-score [4] | z-score [5] | z-score [6] | z-score [7] | z-score [8] | z-score [9] | z-score [10] | z-score [11] | z-score [12] | z-score [13] | composite z-score [14] | z-score [15] | z-score [16] | z-score [17] | z-score [18] | z-score [19] | composite z-score [20]
COc1ccc([Si](C)(C)[C@@H]2[C@@H](CC(=O)N(CCO)Cc3ccccc3)O[C@]3(C(=O)N(c4ccccc4)c4ccccc43)[C@H]2C)cc1 | -2.69 | 1.11 | -4.56 | -2.67 | -4.36 | -0.899 | 0.928 (inactive) | -1.08 | -2.3 | -1.94 (inactive) | -2.66 | -1.74 (inactive) | -5.11 (inactive) | 0.818 (inactive) | 1.26 (inactive) | 0.525 (inactive) | 1.21 (inactive) | 1.1 (inactive) | -5.53 | -0.112
O=C1NC(=O)C2C1C=CC(C(O)c1cccc3ccccc13)N2Nc1ccc(Cl)cc1Cl (stereo not given) | -2.6 | -0.132 | -2.76 | -3.71 | -4.17 | -4.07 | -1.1 (inactive) | -0.962 | -0.213 | -0.993 (inactive) | -2.01 | -4.99 (inactive) | -1.66 (inactive) | 0.847 (inactive) | 0.875 (inactive) | 0.981 (inactive) | -0.693 (inactive) | -0.726 (inactive) | -1.84 | 0.351
C=C(/C(=C/C[C@H](OC(C)=O)c1ccccc1OCCO)c1cc(C(=O)OC)ccc1OC)C(C)C | -0.297 | 1.77 | -0.644 | -1.2 | -1.75 | 1.14 | 1.16 (inactive) | 0.0903 | 1.08 | 0.0515 (inactive) | -0.169 | -2.2 (inactive) | 0.121 (inactive) | -1.96 (inactive) | -0.529 (inactive) | -0.0703 (inactive) | -0.0536 (inactive) | -0.216 (inactive) | 0.0967 | 0.13
N#Cc1ccc(C(O)C2C=CC3C(=O)N(c4ccccc4)C(=O)C3N2Nc2ccccc2)cc1 (stereo not given) | -0.26 | 0.744 | -0.638 | 0.41 | -0.153 | -0.651 | 0.693 (inactive) | 0.173 | -0.482 | -1 (inactive) | -0.888 | -2.46 (inactive) | -0.697 (inactive) | -0.561 (inactive) | 1.06 (inactive) | -0.433 (inactive) | 0.366 (inactive) | 0.0165 (inactive) | -0.196 | 0.0537
CCCNC(=O)[C@@H]1c2ccccc2C(=O)N(C(C)C)[C@H]1c1ccc(CO)cc1 | 0.678 | 0.306 | 0.997 | 0.92 | -0.34 | 1.81 | 1.82 (inactive) | -0.119 | -0.695 | 0.136 (inactive) | 0.321 | 0.121 (inactive) | 0.551 (inactive) | -0.185 (inactive) | 0.127 (inactive) | 0.846 (inactive) | 0.313 (inactive) | 1.31 (inactive) | 0.497 | -0.237
CC(C)C(=C=CC[C@H](O)c1ccc(OCCO)cc1)C[C@H](O)c1ccccn1 | 1.84 | -0.245 | 1.34 | -1.86 | -0.121 | 0.421 | -0.0235 (inactive) | -0.479 | -0.5 | 1.15 (inactive) | 0.748 | -1.7 (inactive) | 0.143 (inactive) | -0.575 (inactive) | 0.379 (inactive) | 0.673 (inactive) | 1.37 (inactive) | 0.879 (inactive) | 0.986 | 0.244
COCCOC(=O)N1C(=O)[C@@]2(c3cc(C#Cc4ccc(OC)cc4)ccc31)[C@H](C(=O)Nc1nc3ccccc3s1)[C@H]1C(=O)O[C@H](c3ccccc3)[C@H](c3ccccc3)N1[C@@H]2c1ccc(OCCO)cc1 | -0.205 | -0.106 | -1.07 | -1.59 | -0.482 | -3.17 | 2.92 (inactive) | -0.604 | -1.44 | -0.0799 (inactive) | -0.635 | 3.03 (inactive) | -0.63 (inactive) | -0.27 (inactive) | 2.32 (inactive) | 3.64 (inactive) | -0.358 (inactive) | -0.486 (inactive) | -0.56 | -0.075
CCCCCCCCCCC(O)C1C=CC2C(=O)N(C)C(=O)C2N1Nc1ccc([N+](=O)[O-])cc1[N+](=O)[O-] (stereo not given) | -0.783 | -0.801 | -1.2 | -3.69 | -4.05 | 0.693 | -1.21 (inactive) | -0.935 | -1.8 | -0.283 (inactive) | -1.62 | 0.869 (inactive) | -1.64 (inactive) | -1.39 (inactive) | 0.695 (inactive) | 0.945 (inactive) | -1.26 (inactive) | -0.459 (inactive) | -1.67 | -0.0994
CC(C)C[C@@H]1NC(=O)[C@@H]2C[C@H](C(=O)NCCCCCN)[C@H](c3ccc(O)cc3)N2C1=O | 0.0318 | 0.484 | -0.354 | -0.0387 | 0.286 | -0.502 | -0.259 (inactive) | 0.7 | 0.698 | -0.676 (inactive) | -1.3 | 0.732 (inactive) | -0.205 (inactive) | 0.582 (inactive) | -0.226 (inactive) | 1.04 (inactive) | -0.496 (inactive) | -0.728 (inactive) | -0.354 | 0.0015
C=CCNC(=O)[C@H]1[C@@H]2C(=O)O[C@@H](c3ccccc3)[C@@H](c3ccccc3)N2[C@@H](c2ccc(O)cc2)[C@]12C(=O)N(C(=O)OCCOC)c1ccccc12 | -0.335 | 1.19 | -0.513 | -1.79 | -1.66 | -1.67 | 0.0113 (inactive) | -1.01 | 0.338 | -1.56 (inactive) | -0.757 | 0.628 (inactive) | -0.331 (inactive) | 0.747 (inactive) | 0.229 (inactive) | 0.931 (inactive) | -0.919 (inactive) | -1.08 (inactive) | 0.164 | -0.02
O=C1C2C=CC(C(O)c3ccccc3)N(Nc3ccccc3F)C2C(=O)N1c1ccccc1 (stereo not given) | -0.826 | -0.717 | 0.925 | -1.06 | 0.379 | 0.12 | -0.0776 (inactive) | -1.04 | -1.29 | -0.412 (inactive) | 0.688 | -1.64 (inactive) | -1.07 (inactive) | -0.104 (inactive) | 0.629 (inactive) | 0.0428 (inactive) | -0.737 (inactive) | 0.206 (inactive) | 0.466 | 0.258
CC(C)N1CC=CC23O[C@@H]4C=CCOC(=O)[C@@H]4[C@H]2C(=O)N(CCCO)[C@@H]3C1=O (stereo not given in full) | 0.555 | 2.67 | -1.01 | 0.34 | -0.258 | -0.4 | 0.253 (inactive) | 0.354 | -1.5 | 0.108 (inactive) | -0.128 | -1.91 (inactive) | 1.34 (inactive) | -0.201 (inactive) | 0.248 (inactive) | -1.68 (inactive) | -0.135 (inactive) | 0.2 (inactive) | 0.939 | 0.29
C[N+](C)(C)CCCC[C@@H]1NC(=O)[C@H]2C[C@@H](C(=O)NCCCCCCN)[C@@H](c3ccc(O)cc3)N2C1=O | 0.811 | 0.629 | 0.38 | -1.39 | 0.135 | 1.28 | 0.367 (inactive) | -0.0466 | 0.596 | 0.169 (inactive) | -0.132 | 0.252 (inactive) | 0.99 (inactive) | 0.302 (inactive) | -0.515 (inactive) | 1.18 (inactive) | -0.231 (inactive) | -0.185 (inactive) | 0.976 | -0.0286
[N-]=[N+]=Nc1ccccc1C[C@]1(C(N)=O)N=C(c2ccc(OCCCO)cc2)O[C@H]1c1ccccc1N=[N+]=[N-] | -1.47 | 1.32 | -1.84 | -2.29 | -3.48 | -1.04 | -0.981 (inactive) | -1.21 | -0.825 | -1.36 (inactive) | -0.0314 | -2.88 (inactive) | -1.55 (inactive) | -0.398 (inactive) | -0.193 (inactive) | -0.315 (inactive) | 0.892 (inactive) | -0.142 (inactive) | -1.64 | -0.248
C=CCN1C(=O)[C@@]2(CCS(=O)(=O)c3ccccc3)N=C(c3ccc(OCCCO)cc3)O[C@H]2c2ccccc21 | 0.0843 | 0.473 | 0.684 | -0.786 | -2.05 | -0.692 | 1.79 (inactive) | -0.995 | 0.0237 | -0.812 (inactive) | -0.436 | 0.698 (inactive) | -0.427 (inactive) | -0.218 (inactive) | 0.563 (inactive) | 1.45 (inactive) | -0.0209 (inactive) | 0.242 (inactive) | -2.12 | -0.0421
